Results with a measured potency or affinity are listed apart. Inconclusive results are not listed. Calls of active or inactive are those of the source. How the calls were made is not given here.

A short description of the experiment: toxicity to human HepG2 hepatoma cells – cell-based, plate reader, dry powder samples, cytotoxicity control, dose response (AID 1159569). Particulars: HepG2 cytotoxicity counterscreen; series mostly up to 50 µM; activity change, negative = cytotoxicity: at the top concentration. (In general: Counterscreens check selectivity or assay interference.)
For the compound `C[C@@H]1CN([C@@H](C)CO)S(=O)(=O)c2ccc(C#CC3CCCC3)cc2O[C@H]1CN(C)C(=O)Cc1ccncc1`, the “activity change, negative = cytotoxicity” value was -34.8% (inactive). With `C[C@@H]1CN([C@@H](C)CO)C(=O)Cc2cc(NC(=O)Nc3ccc4c(c3)OCO4)ccc2O[C@@H]1CN(C)CC1CC1` the figure was -11.2% (inactive). With `CC(C)NC(=O)Nc1ccc2c(c1)C(=O)N(C)[C@H]1CC[C@H](CC(=O)Nc3ccccc3)O[C@H]1CO2` the figure was -9.14% (inactive). As for `O=C(c1ccc(F)cc1)N1CC(=O)N2[C@H](C1)[C@@H](c1ccc(-c3cccnc3)cc1)[C@@H]2CO`, the “activity change, negative = cytotoxicity” value is -6.43% (inactive).

As for `CC(C)NC(=O)N1[C@@H](CO)[C@@H](c2ccccc2)C12CN(Cc1ccc(F)cc1)C2`, the “activity change, negative = cytotoxicity” value is -23.3% (inactive).

As to `C[C@@H]1CN([C@@H](C)CO)C(=O)c2cccc(NC(=O)c3nc4ccccc4s3)c2O[C@H]1CN(C)C(=O)Nc1ccc2c(c1)OCO2`, the “activity change, negative = cytotoxicity” value was -8.51% (inactive). Next, `O=C(Nc1ccccc1F)N1CCCCN2[C@H](CO)[C@H](c3ccc(C#Cc4cccnc4)cc3)[C@@H]2C1`: -13.4% (inactive). Take `C[C@@H]1CN([C@@H](C)CO)C(=O)c2cccc(NC(=O)Nc3ccccc3)c2O[C@@H]1CN(C)C(=O)Nc1ccc(F)cc1`: the “activity change, negative = cytotoxicity” value is -2.4% (inactive). With `C[C@@H]1CN([C@H](C)CO)S(=O)(=O)c2ccc(C#Cc3ccccc3F)cc2O[C@H]1CN(C)C(=O)c1ccc2c(c1)OCO2` the figure was -31.9% (inactive). Take `COc1ccc(NC(=O)N2CC3(C2)CN(C(=O)C2CCC2)[C@H](CO)c2c3c3ccc(OC)cc3n2C)cc1`: the “activity change, negative = cytotoxicity” value was -15.6% (inactive). Next, `C[C@@H]1CN([C@H](C)CO)C(=O)c2cc(C#CCc3ccccc3)cnc2O[C@H]1CN(C)C(=O)C1CCC1`: -10.4% (inactive).

The record behind these values is PubChem BioAssay AID1159569 (Broad Institute, 2015).
